Test results published in PubChem BioAssay AID686979 (National Center for Advancing Translational Sciences (NCATS), 2013).
The whole screen tested about 420,000 compounds, of which about 50,000 (12%) were called active. Not shown: some 26% with an inconclusive outcome. Only a selection was taken, and actives are over-represented in it overall. Values without a mark were called inactive. The call rests on the fitted dose curve; in most records, active means well fitted inhibition curve with a large enough effect; inconclusive means small, poorly fitted or top-dose-only effect; inactive means flat fitted curve, though single readings scatter.
On the % scale 0 is the no-effect control and ±100 the full control effect; potency means the concentration at half of the fitted maximal effect.

Assay: qHTS for Inhibitors of human tyrosyl-DNA phosphodiesterase 1 (TDP1): qHTS in cells in presence of CPT; further: nearly all actives have a fitted effect of over 55% in size
Details: chicken DT40 Tdp1-/-;hTDP1 cells + 20 nM CPT, ATP luminescence, 48 h; series mostly up to 46.2 µM; activity change, negative = growth inhibition: at the top concentration
Description: Human tyrosyl-DNA phosphodiesterase 1 (TDP1) is a novel repair gene, and we propose to use it as a new target for anticancer drug development. TDP1 is not an essential protein, but under treatment with topoisomerase I poison (camptothecin: CPT), TDP1 works as a critical factor for cell survival. To directly identify novel TDP1 inhibitors active in a cellular environment, we have knocked-out the Tdp1 gene in chicken DT40 cells (Tdp1-/-) and generated a complemented counterpart cells that contains a stable transfection of the human TDP1 gene (Tdp1-/-;hTDP1 cells). For the primary screen, Tdp1-/-;hTDP1 cells will be exposed to small molecules in the presence or absence of CPT, and their growth kinetics will be evaluated after 48 hours by measuring ATP activity. […] The hit compounds will then be evaluated in the presence or absence of CPT using Tdp1-/- cells. […] In tertiary assays, biochemical gel-based assays will be used to assess whether the hit compounds specifically target TDP1. To this end, we have screened this cell line against the MLSMR in two primary screens. In one screen we add CPT and in the other we screen in the absence of CPT; this AID represents the screen where CPT was present. NIH Chemical Genomics Center [NCGC] NIH Molecular Libraries Probe Centers Network [MLPCN] MLPCN Grant: MH095538 Assay Submitter (PI): Yves Pommier, NCI
DT40-hTDP1 cells with 20 nM Camptothecin (add 20 microL of 1 mM CPT stock in 1 L of cell culture medium) were dispensed at 400 cells/5microL/well in tissue culture treated 1536-well white wall/solid bottom assay plates (Greiner Bio-One North America, NC, U.S.A.) using a Multidrop Combi 8 channel dispenser (Thermo Fisher, Waltham, MA, USA). 23 nL compounds and controls were transferred using the pin tool (Kalypsys, San Diego, CA, USA) to the assay plates. The assay plates were then incubated at 37 masculineC for a minimum 48 hr. Three microL of Cell Titer Glo solution was added to the plates and incubated at RT in dark for 30 min. Luminescence was read using ViewLux (Perkin Elmer) with 1 sec exposure slow speed, high gain and 2x binning.
With `CC(C)NC(=O)COCc1cc(-c2ccc3c(c2)OCO3)on1` the “activity change, negative = growth inhibition” value was -0.118%.
With `CCOc1ccccc1NC(=O)CCn1cnnn1` the “activity change, negative = growth inhibition” value was -0.217%.
In the case of `O=C1NC[C@H](CCCCN2CCN(CCc3ccccc3)C(=O)C2=O)N(CC2CCCCC2)C1=O`, the “activity change, negative = growth inhibition” value is reported as 1.13%.
With `Cc1ccc(-c2c[n+](CC(=O)Nc3ccccc3)c3n2CCC3)cc1` the Potency was 11.6 µM (active).
For `COc1ccc(Nc2nc(=O)[nH]nc2C)cc1`, the “activity change, negative = growth inhibition” value was -17.5%.
With `CCOC(=O)c1sc(=S)n2c1[nH]c(=O)c1ccc(C(=O)OC)cc12` the Potency was 10.3 µM (active).
In the case of `Cn1cccc1/C=C1\SC(=O)N(CC(=O)Nc2ccc(F)cc2)C1=O`, the “activity change, negative = growth inhibition” value is reported as -23%.
In the case of `CN(C)CCCOc1ccc(-c2ccc3nccn3c2)cn1`, the “activity change, negative = growth inhibition” value is reported as 11.3%.
For `O=C(N[C@@H](Cc1ccccc1)C(=O)OCc1ccccc1)c1nc[nH]c1C(=O)NC1CCNCC1`, the “activity change, negative = growth inhibition” value was 10.2%.
In the case of `CC1CCN(c2ccc(C(=O)Nc3nnc(C4CC4)s3)cc2[N+](=O)[O-])CC1`, the “activity change, negative = growth inhibition” value is reported as 7.78%.
For `Cc1ccc(C(=O)NCCN2CCOCC2)cc1C`, the “activity change, negative = growth inhibition” value was -17.7%.
With `Cc1c(CCNC(=O)c2ccc(C(F)(F)F)cc2)sc2nc(-c3ccc(F)cc3)nn12` the “activity change, negative = growth inhibition” value was -7.8%.
With `O=[N+]([O-])c1ccc(S(=O)(=O)N2CCN(c3nc(-c4ccccc4)nc4ccccc34)CC2)cc1` the “activity change, negative = growth inhibition” value was 1.79%.
In the case of `CCOCC(=O)Nc1sc2c(c1C(=O)OCC)CCCC2`, the “activity change, negative = growth inhibition” value is reported as -28.4%.
In the case of `Cc1ccc(NC(=O)COC(=O)CN2CCSC2=O)cc1F`, the “activity change, negative = growth inhibition” value is reported as -12.5%.
With `Cc1ccccc1N1CCN(C2CCCN(C(=O)c3ocnc3C)C2)CC1` (stereo unspecified) the “activity change, negative = growth inhibition” value was -9.73%.
With `Cc1cccc(S(=O)(=O)N(C)C[C@@H]2OCc3cnnn3CCCC(=O)N([C@H](C)CO)C[C@@H]2C)c1` the “activity change, negative = growth inhibition” value was 1.91%.
In the case of `O=C(CSc1ncn[nH]1)N/N=C/c1ccc(F)cc1`, the “activity change, negative = growth inhibition” value is reported as 0.0663%.
In the case of `CN(Cc1ccccc1)C(=O)C(=O)c1cn(CC(=O)N2CCCC2)c2ccccc12`, the “activity change, negative = growth inhibition” value is reported as -23.2%.
With `Cc1nc(NNC(=O)c2ccccc2)cc(-c2ccccc2)n1` the “activity change, negative = growth inhibition” value was -14.5%.
For `CCN(CC)c1ccc(NC(=O)CN2CCN(CC(=O)Nc3ccc(Cl)cc3)CC2)cc1`, the Potency was 23.1 µM (active).
In the case of `COc1ccccc1N1CCN(C(CNC(=O)C(=O)NCc2ccc(C)cc2)c2cccnc2)CC1` (stereo unspecified), the Potency is reported as 4.61 µM (active).
In the case of `COC(=O)C(C)Oc1ccc2c(c1)O/C(=C\c1cccc(Br)c1)C2=O` (stereo unspecified), the “activity change, negative = growth inhibition” value is reported as -0.346%.
With `Cc1cc(=O)oc2c3c(cc(OCC(=O)NCCC(=O)N[C@@H](C)C(=O)O)c12)OC(C)(C)CC3` the “activity change, negative = growth inhibition” value was 0.114%.
For `COc1ccc2c(C)cc3nnnn3c2c1`, the “activity change, negative = growth inhibition” value was 1.49%.
With `CC(=O)Nc1ccc(NC(=O)CN2CCCC(C)C2)c(Cl)c1` (stereo unspecified) the “activity change, negative = growth inhibition” value was -20.9%.
In the case of `COc1cc2c(-c3ccc4c(c3)OCO4)c(-c3ccsc3)oc(=O)c2cc1OC`, the Potency is reported as 16.4 µM (active).
With `CC(=O)N1CCc2ccc(N)cc21` the “activity change, negative = growth inhibition” value was 5.64%.
For `CCN1C(=O)N[C@@H](c2ccccc2)C(C(=O)OC)=C1C`, the “activity change, negative = growth inhibition” value was -10.8%.
In the case of `Nn1c(SCc2ccccc2)nnc1C1CCCCC1`, the “activity change, negative = growth inhibition” value is reported as 13.1%.
For `O=C1CC(Sc2ncn[nH]2)C(=O)N1c1ccccc1` (stereo unspecified), the Potency was 8.2 µM (active).
With `C=CCOc1ccccc1NC(=O)CN1C(=O)CNC1=O` the “activity change, negative = growth inhibition” value was -0.254%.
For `Cc1cccc(-c2cnc(C(O)c3ccc4ccccc4c3)[nH]2)c1` (stereo unspecified), the Potency was 20.6 µM (active).
In the case of `Cn1cc(CN2CCCCC2c2ccccn2)c(-c2ccc3c(c2)OCCO3)n1` (stereo unspecified), the “activity change, negative = growth inhibition” value is reported as -3.9%.
In the case of `O=C(NCc1nnc(SCC(=O)N2CCCc3ccccc32)o1)c1ccccc1F`, the “activity change, negative = growth inhibition” value is reported as -15%.
With `NS(=O)(=O)c1ccc(CCNC(=S)Nc2ccc(S(N)(=O)=O)cc2)cc1` the “activity change, negative = growth inhibition” value was -3.43%.
In the case of `O=C(Nc1nnc(-c2ccccc2F)s1)c1ccccc1F`, the “activity change, negative = growth inhibition” value is reported as 8.72%.
With `COc1ccc2c(CC(=O)NNC(=O)c3ccccc3F)coc2c1` the “activity change, negative = growth inhibition” value was -0.595%.
With `c1ccc2c(c1)C(=NC1CCCCC1)NC2=NC1CCCCC1` the Potency was 18.4 µM (active).
For `CCOc1cc2c(Cl)ncnc2c(OCC)c1OCC`, the “activity change, negative = growth inhibition” value was 1.52%.
In the case of `COc1ccccc1N1CCN(C(=O)C(=O)N/N=C/c2ccccc2F)CC1`, the “activity change, negative = growth inhibition” value is reported as -7.99%.
For `O=C1C(c2[nH]c3ccccc3c2O)=Nc2ccccc21`, the “activity change, negative = growth inhibition” value was -24.8%.
With `CC(C)NC(=S)N1CCN(C(c2ccccc2)c2ccccc2)CC1` the Potency was 29.1 µM (active).
With `CC(C)c1cc(NCc2ccccn2)n2c(nc3ccccc32)c1C#N` the Potency was 5.8 µM (active).
For `Cc1cc([N+](=O)[O-])c(NC2CCCCC2)c([N+](=O)[O-])c1`, the “activity change, negative = growth inhibition” value was 1.16%.
In the case of `Clc1ccc(-c2ncc3ccccn23)c(Cl)c1`, the “activity change, negative = growth inhibition” value is reported as 24%.
In the case of `CC(C)C1C2=C(CC(C)(C)CC2=O)ON1c1ccccc1` (stereo unspecified), the Potency is reported as 25.9 µM (active).
In the case of `O=C1/C(=C/c2ccc(F)cc2)SC(=S)N1CCCC(=O)N1CCCCC1CCO` (stereo unspecified), the Potency is reported as 16.4 µM (active).
With `O=C(CSc1nccc(=O)[nH]1)Nc1ccc(N2CCOCC2)c(Cl)c1` the “activity change, negative = growth inhibition” value was -2.28%.
For `Cc1cc2nn(-c3ccc(Cl)cc3)nc2cc1NC(=O)C(C)C`, the “activity change, negative = growth inhibition” value was -6.45%.
With `CCOc1c(Nc2cccc(Cl)c2)c(=O)c1=O` the “activity change, negative = growth inhibition” value was -0.433%.
